Reference: PubChem BioAssay (NCI)
This is part of a sample that, as a whole, favours compounds with a hit. Of some 83,000 tested, about 20% had one in any assay.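 Negative percent growth values reflect cell death: -40 means 40% of the cells present at the start died, and -100 means all died.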 A number with no mark means an inactive call. Active and inactive are the calls of the source. Rule for the calls: active = growth percent below 10; inactive = the rest.

Legend:
Assay in all cases: NCI-60 one-dose screen, 48 h (100 = growth as untreated, 0 = no growth, -100 = all killed)
Conditions in all cases: 10 µM unless noted
NCI-H23 lung = system: NCI-H23 lung
NCI-H322M lung = system: NCI-H322M lung
HOP-62 NSCLC = system: HOP-62 NSCLC
NCI-H460 lung = system: NCI-H460 lung
HOP-92 NSCLC = system: HOP-92 NSCLC
NCI-H522 lung = system: NCI-H522 lung
A549/ATCC NSCLC = system: A549/ATCC NSCLC
786-0 renal = system: 786-0 renal
DU-145 prostate = system: DU-145 prostate
K-562 leukemia = system: K-562 leukemia
MALME-3M melanoma = system: MALME-3M melanoma
MDA-MB-231 breast = system: MDA-MB-231 breast
RXF 393 renal = system: RXF 393 renal
SF-268 CNS = system: SF-268 CNS
SF-295 CNS = system: SF-295 CNS
SF-539 CNS = system: SF-539 CNS
UACC-257 melanoma = system: UACC-257 melanoma
M14 melanoma = system: M14 melanoma
HCT-15 colon = system: HCT-15 colon
COLO 205 colon = system: COLO 205 colon

Row | SMILES | growth (NCI-H23 lung) | growth (NCI-H322M lung) | growth (HOP-62 NSCLC) | growth (NCI-H460 lung) | growth (HOP-92 NSCLC) | growth (NCI-H522 lung) | growth (A549/ATCC NSCLC) | growth (786-0 renal) | growth (DU-145 prostate) | growth (K-562 leukemia) | growth (MALME-3M melanoma) | growth (MDA-MB-231 breast) | growth (RXF 393 renal) | growth (SF-268 CNS) | growth (SF-295 CNS) | growth (SF-539 CNS) | growth (UACC-257 melanoma) | growth (M14 melanoma) | growth (HCT-15 colon) | growth (COLO 205 colon)
1 | CNCCNc1nc2ccccc2c2c(=O)c3cccc(OC)c3sc12 | 47.1% | 33.8% | 34.1% | -68.2% (active) | 5.16% (active) | 27.5% | 17.9% | 26.5% | 12.6% | -39% (active) | 59.6% | 13.8% | 41.5% | 37.8% | 52.6% | 34.9% | 64% | -71.3% (active) | -39.9% (active) | 
2 | COc1ccc(Nc2nc(N/N=C/c3ccc(O)cc3)nc(Nc3ccc([N+](=O)[O-])cc3)n2)cc1 | 103% | 110% | 107% | 107% | 109% | 95.3% | 104% | 105% |  | 103% | 114% | 109% | 121% | 128% | 89.2% | 110% | 99.9% | 108% | 107% | 111%
3 | O=C(CCc1nnc2sc(-c3ccc(Cl)cc3Cl)nn12)c1nc2ncccc2[nH]1 | -40.7% (active) | 11.7% | 2.87% (active) | -66.8% (active) | -62.1% (active) | -47.9% (active) | 4.78% (active) | -31.5% (active) | -7.95% (active) | 6.32% (active) | -47.6% (active) | -43.5% (active) | -93.1% (active) | 36.9% | -56.8% (active) | -21% (active) | -25.3% (active) | -14.2% (active) | -40.2% (active) | 
4 | O=c1c2cc(F)ccc2sc2c(Nc3ccncc3)nc3ccccc3c12 | 45.9% | 81.4% | 34.7% | -76.7% (active) | 54.5% | 5.65% (active) | -43.8% (active) | -79.8% (active) | 4.28% (active) | -47.1% (active) | 22% | -89.7% (active) | -42% (active) | -10.4% (active) | 101% | 70.8% | 113% | -27.2% (active) | -70.5% (active) | 
5 | CC(=O)c1ccc(NC(=O)Nc2ccc(S(=O)(=O)Nc3ccc(Cl)nn3)cc2)cc1 | 96.4% | 95.8% | 95.9% | 109% | 106% | 96.9% | 103% | 108% | 110% | 103% | 100% | 96.7% | 117% | 99.2% | 103% | 97.6% | 99.4% | 111% | 107% | 
6 | O=C(Cn1cc(COc2ncnc3c2cnn3-c2ccccc2)nn1)Nc1cccc2ccccc12 | 89% | 93.2% | 90.5% | 93.7% | 82.3% | 81.1% | 92.3% | 103% | 97.9% | 94.6% | 93.6% | 95% | 94.8% | 92.6% | 99.4% | 90% | 95.9% | 105% | 96.9% | 
7 | COC(=O)c1c2c(c(C)[n+]([O-])c1C)C(=O)C(NCc1ccc(Br)cc1)=CC2=O | 11% | 28.7% | 31.4% | 3.51% (active) | 78.1% | 42.8% | 18.2% | 48.8% | 53.3% | 32% | -70.1% (active) | 4.21% (active) | 41.4% | 16.2% | 19.3% | 8.36% (active) | -52.3% (active) | 4.19% (active) | 7.94% (active) | 
8 | C1=CC2(C=C1)OC21CCC2(C=CC3(C2)OC3C2CCCCC2)CC1 (stereo unspecified) | 116% | 105% | 112% | 103% | 104% | 106% | 101% | 100% | 112% | 113% | 108% | 108% | 119% | 104% | 106% | 101% | 108% | 102% | 101% | 
9 | COc1cc(CNC(=O)Cc2ccccc2)ccc1OCc1cn(-c2ccc(F)cc2)nn1 | 94.9% | 103% | 104% | 101% | 107% | 90.1% | 97.5% | 104% | 108% | 91.8% | 114% | 89.5% | 125% | 98.1% | 101% | 99.5% | 97.7% | 101% | 106% | 
10 | COC(=O)c1c2c(c(C)[n+]([O-])c1C)C(=O)C=C(NCc1ccccc1)C2=O | -50% (active) | -5.71% (active) | 2.96% (active) | -13.1% (active) | -27.2% (active) | -26.1% (active) | -4.94% (active) | 4.63% (active) | -92.7% (active) | 1.96% (active) | -96.9% (active) | -26% (active) | -25.3% (active) | -4.22% (active) | -84% (active) | -90.2% (active) | -89.6% (active) | -80.1% (active) | -68.5% (active) | 
11 | O=C1CCC(N2C(=O)c3cccc(NCCCCCCOc4ccc(Nc5nccc(Nc6ccccc6)n5)cc4)c3C2=O)C(=O)N1 (stereo unspecified) | 62.6% | 91.6% | 84.2% | 83.6% | 84.1% | 76.6% | 81.6% | 91.9% | 97.8% | 46.8% | 76.7% | 86.6% | 94.7% | 88.7% | 73.3% | 89.1% | 73.1% | 88.1% | 86.7% | 
12 | O=C(CN1C=NC2C(N3CCOCC3)=NC=NC21)c1ccc(Br)cc1 (stereo unspecified) | 99.2% | 97.2% | 103% | 99.9% | 106% | 87.2% | 103% | 103% | 107% | 106% | 104% | 105% | 103% | 98.9% | 97.9% | 100% | 105% | 107% | 101% | 
13 | NCCNc1nc2ccccc2c2c(=O)c3cc(F)cc(Cl)c3sc12 | 75.4% | -27.1% (active) | -51.7% (active) | -90% (active) | 40.8% | -44.8% (active) | -72.9% (active) | -90.4% (active) | -92.6% (active) | -62.7% (active) | 89.6% | -79.2% (active) | 67% | -42.4% (active) | 98.2% | 58.6% | 103% | -76.6% (active) | -83.4% (active) | 
14 | COC(=O)C1(C)COP(=O)(Nc2ccc(OC)cc2)OC1 (stereo unspecified) | 102% | 90.3% | 107% | 109% | 109% | 111% | 98% | 99.1% | 111% |  | 116% | 110% | 113% | 103% | 107% | 104% | 98.7% | 102% | 108% | 
15 | Cn1c(/C=C(\C#N)c2ccccc2)nc2c(N3CCOCC3)nc(Cl)nc21 | 17.5% | 65.9% | 38% | 18.1% | -75.6% (active) | -57.5% (active) | 30.4% | -71.4% (active) | -72.4% (active) | -13.8% (active) | -51.2% (active) | -80.3% (active) | -86.3% (active) | -66.2% (active) | 85.1% | -88% (active) | -61.5% (active) | -62.5% (active) | -66.8% (active) | 
16 | O=C1/C=C/[C@@H](O)[C@@H]2C[C@@H](O)C[C@H]2/C=C/CCCCO1 | 13% | 33.2% | 23.8% | 7.12% (active) | -3.95% (active) | 19.4% | 23.1% | 3.17% (active) | 19.3% | 13.7% | 13.8% | -21.2% (active) |  | 11.7% | 21.9% | 17.8% | 9.88% (active) | 30.2% | 19.8% | 
17 | Cc1ccc(N=NC2C(=O)N(c3ccc(Cl)cc3)N(c3ccc(Cl)cc3)C2=O)cc1 | 95.6% | 97.4% | 89.2% | 99.8% | 101% | 85.1% | 99% | 108% | 107% | 94.1% | 98% | 91.7% | 113% | 100% | 93.9% | 100% | 86.8% | 102% | 98.3% | 
